The panel holds about 79,000 compounds, 15% with a hit somewhere; the sample as a whole holds those more often. Unmarked numbers belong to inactive results. The source made the active and inactive calls. Rule as the data show it: active = growth inhibition above about 70%; inactive = the rest.
What was measured:
[1] = NCI Yeast Anticancer Drug Screen. Data for the rad52 strain (AID 147);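 also: 0% = growth of vehicle-treated control cultures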; conditions: S. cerevisiae rad52 mutant growth inhibition, hits give high values
Procedure, shortened: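 Yeast strain carrying a DNA damage repair alteration was exposed to test compounds. Growth inhibition was measured relative to vehicle-treated controls.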

[2] = NCI Yeast Anticancer Drug Screen. Data for the wt1 strain (AID 149);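 also: 0% = growth of vehicle-treated wt1 cultures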; conditions: S. cerevisiae wt1 strain (SPY 50644) growth inhibition, hits give high values
Procedure, shortened: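 Measured: growth of wt1 yeast under compound versus vehicle treatment, reported as inhibition.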

[3] = NCI Yeast Anticancer Drug Screen. Data for the rad50EPP+ strain (AID 151);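 also: 0% = growth of vehicle-treated control cultures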; conditions: S. cerevisiae rad50 mutant strain, hits give high values
Procedure, shortened: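 Yeast strain carrying rad50 alteration (rad50EPP+) exposed to compounds; growth inhibition measured relative to vehicle-treated controls.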

[4] = NCI Yeast Anticancer Drug Screen. Data for the mgt1 strain (AID 153); conditions: S. cerevisiae mgt1 mutant growth inhibition, hits give high values
Procedure, shortened: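 Yeast mgt1 strain (DNA repair/cell-cycle alteration panel) exposed to compounds; growth inhibition measured relative to vehicle-treated controls.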

[5] = NCI Yeast Anticancer Drug Screen. Data for the rad50 strain (AID 155);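 also: 0% = growth of vehicle-only cultures of the same strain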; conditions: S. cerevisiae rad50 strain growth inhibition, hits give high values
Procedure, shortened: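 Growth of the mutant yeast was measured after compound exposure and referenced to vehicle-treated cultures.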

[6] = NCI Yeast Anticancer Drug Screen. Data for the mec2-1 strain (AID 157); conditions: S. cerevisiae mec2-1 strain, hits give high values
Procedure, shortened: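 mec2-1 yeast strain, carrying an alteration in DNA damage repair or cell cycle control, was exposed to compounds; growth inhibition was measured relative to vehicle-treated controls.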

[7] = NCI Yeast Anticancer Drug Screen. Data for the rad14 strain (AID 159);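 also: 0% = growth of vehicle-treated control cultures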; conditions: S. cerevisiae rad14 strain growth inhibition, hits give high values
Procedure, shortened: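 Here, inhibition of yeast growth was measured after compound exposure, using a strain with a genetic defect in DNA damage repair and vehicle-treated cultures as the reference.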

[8] = NCI Yeast Anticancer Drug Screen. Data for the sgs1 mgt1 strain (AID 161);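 also: 0% = growth of cultures given vehicle only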; conditions: S. cerevisiae sgs1 mgt1 strain, hits give high values
Procedure, shortened: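 Yeast cells carrying a defined DNA-repair defect were exposed to test compounds. Growth inhibition was measured relative to vehicle-treated controls.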

[9] = NCI Yeast Anticancer Drug Screen. Data for the CLN2oe strain (AID 163);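 also: 0% = growth of vehicle-only control cultures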; conditions: S. cerevisiae CLN2oe strain, hits give high values
Procedure, shortened: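 Yeast cells carrying a defined cell-cycle control alteration were exposed to test compounds. Growth inhibition was scored against vehicle-treated control cultures.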

[10] = NCI Yeast Anticancer Drug Screen. Data for the cln2 rad14 strain (AID 165);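 also: 0% = growth equal to vehicle treated cultures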; conditions: S. cerevisiae cln2 rad14 strain, hits give high values
Procedure, shortened: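 Yeast carrying cln2 and rad14 alterations (cell cycle control and DNA damage repair) were exposed to compounds. Growth inhibition was measured against vehicle-treated controls.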

[11] = NCI Yeast Anticancer Drug Screen. Data for the bub3 strain (AID 167); conditions: S. cerevisiae bub3 mutant strain, hits give high values
Procedure, shortened: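 Whole-cell yeast assay. The mutant strain was incubated with compounds, and growth inhibition was determined by comparison with vehicle-treated cells.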

[12] = NCI Yeast Anticancer Drug Screen. Data for the sgs1 strain (AID 173);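 also: 0% = growth of vehicle-only control cultures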; conditions: S. cerevisiae sgs1 mutant, hits give high values
Procedure, shortened: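 Yeast mutant strains carrying defined defects in DNA damage repair or cell cycle control were exposed to test compounds. Growth inhibition was scored against vehicle-treated controls.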

[13] = NCI Yeast Anticancer Drug Screen. Data for the mlh1 rad18 strain (AID 175); conditions: S. cerevisiae mlh1 rad18 strain growth inhibition, hits give high values
Procedure, shortened: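 Growth inhibition of the yeast strain was measured after compound exposure and expressed relative to vehicle-treated controls. The strain carries defined defects in DNA damage repair.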

[14] = NCI Yeast Anticancer Drug Screen. Data for the rad18 strain (AID 177); conditions: S. cerevisiae rad18 mutant growth inhibition, hits give high values
Procedure, shortened: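 Yeast carrying a defined DNA damage repair alteration were exposed to compounds. Growth inhibition was expressed relative to vehicle-treated controls.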

[15] = NCI Yeast Anticancer Drug Screen. Data for the wt2 strain (AID 169);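 also: 0% = growth of vehicle-treated yeast cultures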; conditions: S. cerevisiae wt2 strain growth inhibition, hits give high values
Procedure, shortened: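 Yeast cells were exposed to test compounds, and growth inhibition was measured relative to vehicle-treated controls.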

[16] = NCI Yeast Anticancer Drug Screen. Data for the mlh1 strain (AID 171);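 also: 0% = growth of vehicle-treated control cultures of the same strain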; conditions: S. cerevisiae mlh1 strain growth inhibition, hits give high values
Procedure, shortened: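 Yeast carrying a defined genetic alteration in DNA damage repair or cell cycle control were exposed to test compounds. Growth inhibition was measured relative to vehicle-treated controls.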

[17] = at 5.0 µM (retest, dose inferred, filed as 0.5)
[18] = at 50.0 µM (retest, dose inferred, filed as 5.0)

In the case of N#CSc1ccc(S(N)(=O)=O)cc1, the growth inhibition ([1]; at 1.2 µM) is reported as -51%, the growth inhibition ([1]; at 3.7 µM) is reported as -48% and the growth inhibition ([1]; at 11.0 µM) is reported as -51%. The growth inhibition ([1]; at 33.0 µM) was -1%, the growth inhibition ([1]; at 100.0 µM) was 64% and the growth inhibition ([2]; at 1.2 µM) was -43%. The growth inhibition ([2]; at 3.7 µM) was -50%, the growth inhibition ([2]; at 11.0 µM) was -31% and the growth inhibition ([2]; at 33.0 µM) was -9%. For the same compound, the growth inhibition ([2]; at 100.0 µM) was 53%, the growth inhibition ([3]; at 1.2 µM) was -67% and the growth inhibition ([3]; at 3.7 µM) was -50%. The growth inhibition ([3]; at 11.0 µM) was -91%, the growth inhibition ([3]; at 33.0 µM) was -86% and the growth inhibition ([3]; at 100.0 µM) was -14%. The growth inhibition ([4]; at 1.2 µM) was -81%, the growth inhibition ([4]; at 3.7 µM) was -91% and the growth inhibition ([4]; at 11.0 µM) was -44%. For the same compound, the growth inhibition ([4]; at 33.0 µM) was -62%, the growth inhibition ([4]; at 100.0 µM) was 46% and the growth inhibition ([5]; at 1.2 µM) was -55%. It also gave a growth inhibition ([5]; at 3.7 µM) of -39%, a growth inhibition [5, 17] of 51% and a growth inhibition ([5]; at 11.0 µM) of -36%. The growth inhibition ([5]; at 33.0 µM) was 17%, the growth inhibition [5, 18] was 97% (active) and the growth inhibition ([5]; at 50.0 µM) was 56.9%. For the same compound, the growth inhibition ([5]; at 100.0 µM) was 73% (active), the growth inhibition ([6]; at 1.2 µM) was -84% and the growth inhibition ([6]; at 3.7 µM) was -60%. The growth inhibition [6, 17] was 51%, the growth inhibition ([6]; at 11.0 µM) was -37% and the growth inhibition ([6]; at 33.0 µM) was -2%. The growth inhibition [6, 18] was 95% (active), the growth inhibition ([6]; at 50.0 µM) was 47.6% and the growth inhibition ([6]; at 100.0 µM) was 63%. It also gave a growth inhibition ([7]; at 1.2 µM) of -36%, a growth inhibition ([7]; at 3.7 µM) of -43% and a growth inhibition ([7]; at 11.0 µM) of -51%. For the same compound, the growth inhibition ([7]; at 33.0 µM) was -30%, the growth inhibition ([7]; at 100.0 µM) was 3% and the growth inhibition [8, 17] was 0%. For the same compound, the growth inhibition [8, 18] was 85% (active), the growth inhibition ([8]; at 50.0 µM) was 62.1% and the growth inhibition ([9]; at 1.2 µM) was -27%. The growth inhibition ([9]; at 3.7 µM) was -13%, the growth inhibition ([9]; at 11.0 µM) was 2% and the growth inhibition ([9]; at 33.0 µM) was 29%. The growth inhibition ([9]; at 100.0 µM) was 66%, the growth inhibition [10, 17] was 64% and the growth inhibition [10, 18] was 82% (active). It also gave a growth inhibition ([10]; at 50.0 µM) of 41.4%, a growth inhibition ([11]; at 1.2 µM) of -23% and a growth inhibition ([11]; at 3.7 µM) of -37%. The growth inhibition [11, 17] was 5%, the growth inhibition ([11]; at 11.0 µM) was -17% and the growth inhibition ([11]; at 33.0 µM) was 37%. The growth inhibition [11, 18] was 86% (active), the growth inhibition ([11]; at 50.0 µM) was 75.8% (active) and the growth inhibition ([11]; at 100.0 µM) was 79% (active). It also gave a growth inhibition ([12]; at 1.2 µM) of -68%, a growth inhibition ([12]; at 3.7 µM) of -67% and a growth inhibition ([12]; at 11.0 µM) of -21%. The growth inhibition ([12]; at 33.0 µM) was 9%, the growth inhibition ([12]; at 100.0 µM) was 65% and the growth inhibition [13, 17] was 40%. The growth inhibition [13, 18] was 98% (active), the growth inhibition ([13]; at 50.0 µM) was 59.1% and the growth inhibition ([14]; at 1.2 µM) was -47%. The growth inhibition ([14]; at 3.7 µM) was -45%, the growth inhibition ([14]; at 11.0 µM) was -57% and the growth inhibition ([14]; at 33.0 µM) was 28%. The growth inhibition ([14]; at 100.0 µM) was 81% (active).
Cc1c(C2=C(Br)C(=O)N(C)C2=O)c(=O)n(C)c(=O)n1C showed a growth inhibition ([1]; at 1.2 µM) of 11%, a growth inhibition ([1]; at 3.7 µM) of 26% and a growth inhibition ([1]; at 11.0 µM) of 51%. The growth inhibition ([1]; at 33.0 µM) was 67%, the growth inhibition ([1]; at 100.0 µM) was 87% (active) and the growth inhibition ([2]; at 1.2 µM) was 4%. It also gave a growth inhibition ([2]; at 3.7 µM) of 13%, a growth inhibition ([2]; at 11.0 µM) of 23% and a growth inhibition ([2]; at 33.0 µM) of 35%. The growth inhibition ([2]; at 100.0 µM) was 73% (active), the growth inhibition ([3]; at 1.2 µM) was 0% and the growth inhibition ([3]; at 3.7 µM) was -2%. The growth inhibition ([3]; at 11.0 µM) was -2%, the growth inhibition ([3]; at 33.0 µM) was 1% and the growth inhibition ([3]; at 100.0 µM) was 3%. For the same compound, the growth inhibition ([4]; at 1.2 µM) was -1%, the growth inhibition ([4]; at 3.7 µM) was 0% and the growth inhibition ([4]; at 11.0 µM) was 8%. For the same compound, the growth inhibition ([4]; at 33.0 µM) was 23%, the growth inhibition ([4]; at 100.0 µM) was 91% (active) and the growth inhibition ([5]; at 1.2 µM) was 6%. For the same compound, the growth inhibition ([5]; at 3.7 µM) was 15%, the growth inhibition [5, 17] was 10% and the growth inhibition ([5]; at 11.0 µM) was 46%. The growth inhibition ([5]; at 33.0 µM) was 78% (active), the growth inhibition [5, 18] was 55% and the growth inhibition ([5]; at 50.0 µM) was 81.9% (active). The growth inhibition ([5]; at 100.0 µM) was 91% (active), the growth inhibition ([6]; at 1.2 µM) was 7% and the growth inhibition ([6]; at 3.7 µM) was 15%. For the same compound, the growth inhibition [6, 17] was -3%, the growth inhibition ([6]; at 11.0 µM) was 26% and the growth inhibition ([6]; at 33.0 µM) was 45%. For the same compound, the growth inhibition [6, 18] was 20%, the growth inhibition ([6]; at 50.0 µM) was 56.1% and the growth inhibition ([6]; at 100.0 µM) was 94% (active). It also gave a growth inhibition ([7]; at 1.2 µM) of 5%, a growth inhibition ([7]; at 3.7 µM) of 13% and a growth inhibition ([7]; at 11.0 µM) of 28%. The growth inhibition ([7]; at 33.0 µM) was 47%, the growth inhibition ([7]; at 100.0 µM) was 91% (active) and the growth inhibition ([9]; at 1.2 µM) was -2%. The growth inhibition ([9]; at 3.7 µM) was 0%, the growth inhibition ([9]; at 11.0 µM) was 1% and the growth inhibition ([9]; at 33.0 µM) was 10%. It also gave a growth inhibition ([9]; at 100.0 µM) of 44%, a growth inhibition [10, 17] of 20% and a growth inhibition [10, 18] of -14%. For the same compound, the growth inhibition ([10]; at 50.0 µM) was 3.95%, the growth inhibition ([11]; at 1.2 µM) was 1% and the growth inhibition ([11]; at 3.7 µM) was 4%. The growth inhibition [11, 17] was 6%, the growth inhibition ([11]; at 11.0 µM) was 18% and the growth inhibition ([11]; at 33.0 µM) was 47%. The growth inhibition [11, 18] was 57%, the growth inhibition ([11]; at 50.0 µM) was 28.1% and the growth inhibition ([11]; at 100.0 µM) was 91% (active). For the same compound, the growth inhibition ([15]; at 1.2 µM) was 0%, the growth inhibition ([15]; at 3.7 µM) was 3% and the growth inhibition ([15]; at 11.0 µM) was 11%. For the same compound, the growth inhibition ([15]; at 33.0 µM) was 39%, the growth inhibition ([15]; at 100.0 µM) was 95% (active) and the growth inhibition ([16]; at 1.2 µM) was 0%. The growth inhibition ([16]; at 3.7 µM) was 3%, the growth inhibition ([16]; at 11.0 µM) was 13% and the growth inhibition ([16]; at 33.0 µM) was 48%. For the same compound, the growth inhibition ([16]; at 100.0 µM) was 97% (active), the growth inhibition ([12]; at 1.2 µM) was 2% and the growth inhibition ([12]; at 3.7 µM) was 11%. The growth inhibition ([12]; at 11.0 µM) was 22%, the growth inhibition ([12]; at 33.0 µM) was 60% and the growth inhibition ([12]; at 100.0 µM) was 94% (active). The growth inhibition [13, 17] was 4%, the growth inhibition [13, 18] was 84% (active) and the growth inhibition ([13]; at 50.0 µM) was 91.7% (active). For the same compound, the growth inhibition ([14]; at 1.2 µM) was 17%, the growth inhibition ([14]; at 3.7 µM) was 46% and the growth inhibition ([14]; at 11.0 µM) was 75% (active). The growth inhibition ([14]; at 33.0 µM) was 88% (active) and the growth inhibition ([14]; at 100.0 µM) was 96% (active).

— PubChem BioAssay (NCI)
